# ± gives the standard deviation of the averaged measurements.
# Columns and labels:
# [1] = tested on: DLD1; test: cell viability (CellTiter-Glo) relative to plate median (fraction of plate median); higher = more viable cells; details: 5 µM; treatment time 24 h; reporter: 7TFP
# Method in brief: (§1)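 Each entry is a luminescence signal normalised to the plate median, averaged over independent replicates. The replicate count was two, and the cells were colorectal cancer lines with stable lentiviral TCF/Wnt firefly luciferase reporters exposed to library compounds at a final 5 µM for 24 h. Firefly luciferase and CellTiterGlo were measured on parallel plates.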
# [2] = tested on: HCT116; test: as above; details: 5 µM; treatment time 24 h; reporter: TCF4/Wnt
# Method in brief: as §1
# [3] = tested on: SW480; test: as above; details: 5 µM; treatment time 24 h; reporter: 7TFP
# Method in brief: as §1
# [4] = tested on: DLD1; test: TCF/Wnt firefly luciferase reporter signal relative to plate median (fraction of plate median); higher = higher Wnt reporter signal; details: 5 µM; treatment time 24 h; reporter: 7TFP
# Method in brief: as §1
# [5] = tested on: SW480; test: as above; details: 5 µM; treatment time 24 h; reporter: 7TFP
# Method in brief: as §1
SMILES,cell viability [1],cell viability [2],cell viability [3],TCF/Wnt firefly luciferase reporter signal [4],TCF/Wnt firefly luciferase reporter signal [5]
CN1CCCCC1c1ccc(-c2cccnc2)nc1 (stereo not given),0.963 ± 0.024,0.901 ± 0.12,1.01 ± 0.027,1.03 ± 0.021,0.983 ± 0.096
C[C@]12CC[C@H](O)CC1=CC[C@@H]1[C@@H]2CC[C@]2(C)C(=O)CC[C@@H]12,1.04,1.15 ± 0.021,1.02 ± 0.021,1.04 ± 0.14,0.916 ± 0.026
COc1cc2c(c(OC)c1OC)-c1ccc(OC)c(=O)cc1[C@@H](NC(C)=O)CC2,1.1 ± 0.057,0.636 ± 0.016,1.22 ± 0.099,0.77 ± 0.22,0.802 ± 0.13
C[C@]12CCC(=O)C(O)=C1CC[C@@H]1[C@@H]2CC[C@]2(C)C(=O)CC[C@@H]12,0.956 ± 0.011,0.996 ± 0.076,0.9485 ± 0.0021,1.01 ± 0.023,1.01 ± 0.073
c1cncc([C@@H]2CCCCN2)c1,0.993 ± 0.011,0.952 ± 0.17,0.9635 ± 0.0078,0.971 ± 0.11,0.927 ± 0.044
CCNc1nc(Cl)nc(NC(C)C)n1,0.981 ± 0.017,1.07 ± 0.064,0.946 ± 0.023,0.965 ± 0.0071,0.976 ± 0.0071
COc1cc2c3cc1Oc1c(OC)c(OC)cc4c1[C@@H](Cc1cccc(c1)Oc1ccc(c(O)c1)C[C@@H]3N(C)CC2)N(C)CC4,1.03 ± 0.045,1 ± 0.028,1.12 ± 0.05,0.9605 ± 0.00071,1.12 ± 0.064
C/C(=C\c1csc(C)n1)[C@@H]1C[C@@H]2O[C@@H]2CCC[C@H](C)[C@H](O)[C@@H](C)C(=O)C(C)(C)[C@@H](O)CC(=O)O1 [Epothilone A],1.09 ± 0.021,0.464 ± 0.073,1.14 ± 0.099,0.732 ± 0.076,0.8595 ± 0.0078
COc1cccc(C2(O)CCCCC2CN(C)C)c1 (stereo not given),0.997 ± 0.019,1.03 ± 0.047,1 ± 0.036,1.09 ± 0.057,1.09 ± 0.021
CN1[C@@H]2CC[C@H]1C[C@@H](OC(=O)C(CO)c1ccccc1)C2 (stereo not given in full),0.911 ± 0.12,1.01 ± 0.033,0.994 ± 0.08,0.938 ± 0.21,0.938 ± 0.038
CC(C)=CC1C(C(=O)OCc2cccc(Oc3ccccc3)c2)C1(C)C (stereo not given),0.971 ± 0.02,1.02 ± 0.037,0.985 ± 0.035,0.988 ± 0.1,0.979 ± 0.0042
CC(=O)O[C@@H]1CC[C@@]2(C)[C@@H](CC[C@@H]3[C@@H]2CC[C@]2(C)C(=O)CC[C@@H]32)C1,1.025 ± 0.0071,0.924 ± 0.28,1.01 ± 0.04,1.15 ± 0.035,1.08 ± 0.099
CC(CCc1ccccc1)NC(C)C(O)c1ccc(O)cc1 (stereo not given),0.942 ± 0.064,0.904 ± 0.061,0.902,1.2 ± 0.11,1.12 ± 0.014
CCCC(C)C1(CC)C(=O)NC(=S)NC1=O (stereo not given),1.005 ± 0.0071,1.03 ± 0.11,1.02 ± 0.035,1.16 ± 0.15,0.974 ± 0.065
COc1cc2c(c3oc4cccc(O)c4c(=O)c13)[C@@H]1C=CO[C@@H]1O2 [Sterigmatocystin],1.1 ± 0.16,1.17 ± 0.014,1.08 ± 0.057,0.845 ± 0.25,0.902 ± 0.077
Cc1ccc(C[N+](C)(C)C)o1,1 ± 0.026,1.025 ± 0.0071,1.02 ± 0.014,0.864 ± 0.012,0.903 ± 0.027
CC(C)=CCC[C@]1(C)C=Cc2c(O)c3c(c(CC=C(C)C)c2O1)O[C@]12C(=C[C@@H]4C[C@H]1C(C)(C)O[C@@]2(C/C=C(/C)C(N)=O)C4=O)C3=O,0.976 ± 0.049,0.9335 ± 0.00071,1.03 ± 0.021,0.947 ± 0.011,0.895 ± 0.1
N[C@@H](Cc1ccc(N(CCCl)CCCl)cc1)C(=O)O,1.01 ± 0.17,1.02 ± 0.04,1 ± 0.04,0.986 ± 0.0057,0.936 ± 0.081
"C[C@]12CCC(=O)C[C@@H]1CC[C@@H]1[C@@H]2CC[C@]2(C)C(=O)CC[C@@H]12 [5alpha-ANDROSTAN-3,17-DIONE]",0.895 ± 0.095,1.07,0.959 ± 0.052,0.959 ± 0.086,0.9525 ± 0.005
CCCCCCCCCc1ccc(O)cc1,1.03 ± 0.028,0.999 ± 0.016,0.946 ± 0.0071,1.19 ± 0.092,1.17 ± 0.05
NCCc1cc(O)c(O)cc1O,1.04 ± 0.065,1.03 ± 0.028,0.983 ± 0.025,1.13 ± 0.16,1.24 ± 0.021
Cc1ccc(/N=C/N(C)/C=N/c2ccc(C)cc2C)c(C)c1,1.01 ± 0.021,0.988 ± 0.074,0.975 ± 0.036,1.1 ± 0.057,0.927 ± 0.12
CC(=O)Oc1ccc(/C=C/c2cc(OC(C)=O)cc(OC(C)=O)c2)cc1,1.05 ± 0.042,1.02 ± 0.014,1.09 ± 0.021,1.14 ± 0.26,1.17 ± 0.078
CC(C)(C)[C@]1(O)C[C@@H]2OC(=O)C[C@@]23C(=O)O[C@@H]2OC(=O)[C@H](O)[C@]213,0.922 ± 0.033,1.03 ± 0.05,1.01 ± 0.077,1.17 ± 0.042,1.07 ± 0.1
c1ccc2c(c1)[nH]c1cnccc12,0.956 ± 0.041,1.01 ± 0.021,0.9715 ± 0.005,0.892 ± 0.19,0.879 ± 0.065
C[C@H]1O[C@H](O[C@H]2[C@H](O)[C@@H](O)[C@@H](O)[C@H](O)[C@@H]2O)[C@@H](N)C[C@@H]1NC(=N)C(=O)O,0.989 ± 0.086,1.06 ± 0.035,1.035 ± 0.0071,1.03 ± 0.028,0.949 ± 0.086
C=CCSSCC=C,1.055 ± 0.0071,1.045 ± 0.0071,1.05 ± 0.078,1.1 ± 0.085,0.95 ± 0.13
COC(C)(C)CCC[C@H](C)C/C=C/C(C)=C/C(=O)OC(C)C,0.948 ± 0.1,1.02 ± 0.014,0.972 ± 0.083,0.968 ± 0.12,0.787 ± 0.08
"CC(=O)C1CCC2C3CCC4C[C@H](O)CCC4(C)C3C[C@H](O)C12C (stereo partly drawn) [DIHYDROXY (3alpha,12alpha)PREGNAN-20-ONE]",1.01 ± 0.042,1.12 ± 0.13,1.1 ± 0.064,0.9925 ± 0.0064,0.9855 ± 0.0021

# Reference: the supplement of paper PMC6522484
